{"source": "PubChem BioAssay (NCI)", "note": "The panel holds about 83,000 compounds, 20% with a hit somewhere; the sample as a whole holds those more often.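 Compound tested at a single concentration for 48 hours in 96-well plates; a percent growth value below 10 was scored as active.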 Unmarked numbers belong to inactive results. Calls of active or inactive are those of the source.", "data": [{"system": "MDA-MB-468 breast", "assay": "NCI-60 one-dose screen, 48 h (100 = growth as untreated, 0 = no growth, -100 = all killed)", "conditions": "10 µM unless noted", "values": [{"smiles": "O=[N+]([O-])c1ccc(NCSc2ccc(Cl)cc2)cc1", "growth": "98.6%"}, {"smiles": "Clc1ccc(Sc2cnc(-c3ccccc3)o2)cc1", "growth": "111%"}, {"smiles": "COc1ccc2c(c1)CCCC21C(=O)Nc2c(Cl)cccc21", "note": "(stereo unspecified)", "growth": "109%"}, {"smiles": "c1ccc(-c2cn3ccnc3c(-c3ccc4ncn(C5CCCCC5)c4c3)n2)cc1", "growth": "45.6%"}, {"smiles": "C=C(C)[C@@H]1C[C@H](O)Cc2cc(Cl)cc(Cl)c2N1", "growth": "97.5%"}, {"smiles": "Cc1ccc(N2C(=O)C=CC2=O)cc1", "growth": "-25.2% (active)"}, {"smiles": "C=CCn1c(C)nc2cc(Nc3nc(Cl)nc4ccccc34)ccc21", "growth": "83.7%"}, {"smiles": "CNC(=O)CN1CCC(Oc2cc3c(Nc4cccc(Cl)c4F)ncnc3cc2OC)CC1", "growth": "-22.9% (active)"}, {"smiles": "CCCCC1(O)CCCCC1", "growth": "94.9%"}, {"smiles": "CCCCCCCC/C=C\\CCCCCCCCOc1ccccc1CC(=O)NCC[N+]1(C)CCCC1", "growth": "40.3%"}, {"smiles": "C=C(C)[C@@H]1CC[C@]2(COC)CC[C@]3(C)[C@H](CC[C@@H]4[C@@]5(C)CCCNC(C)(C)[C@@H]5CC[C@]43C)[C@@H]12", "growth": "-50.5% (active)"}, {"smiles": "CCOC(=O)NC(C)C", "growth": "96.4%"}, {"smiles": "N/C(=N\\c1nc2c(Cl)cc(Cl)cc2s1)C(Cl)(Cl)Cl", "growth": "-48.6% (active)"}, {"smiles": "COc1cccc(-c2cc(-c3cccs3)c(C#N)c(=O)[nH]2)c1", "growth": "107%"}, {"smiles": "CC(=O)Nc1nonc1-c1nc2ccccc2n1Cc1ccc(C(C)(C)C)cc1", "growth": "86.8%"}, {"smiles": "O=C1c2cc([N+](=O)[O-])ccc2-c2cc(Cl)c(NC(=O)C(F)(F)F)cc21", "growth": "-17.9% (active)"}]}]}
